Many of the other results were omitted from the sample, so hits are more common in it than they were.
IDE exosite FP = insulin-degrading enzyme (human) exo-site inhibition; P14735; purified IDE, FL-6b probe fluorescence polarization; stronger effect = lower value; z-score at 20 µM; hit rate 6.3% among 17,000; AID 1259349;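 active means z-score of -3 or lower, meaning strong loss of probe binding signal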;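 further: His-tagged human IDE residues 42-1019 made in E. coli with 30 nM FL-6b probe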
Starred values were filed as active, the others as inactive; ! = not confirmed by another sample.

SMILES | IDE exosite FP
O=C(Cc1ccncc1)N1CC(=O)N2[C@H](CO)[C@H](c3ccc(-c4cccc(F)c4)cc3)[C@@H]2C1 | -1.5
Cc1cccc(-c2ccc([C@H]3[C@H](CO)N4C(=O)CN(C(=O)Cc5ccccn5)C[C@@H]34)cc2)c1 | -6.9*
COc1ccc(S(=O)(=O)Nc2cccc3c2O[C@@H](CN(C)CC2CCCCC2)[C@H](C)CN([C@H](C)CO)C3=O)cc1 | 1.5
C[C@@H]1CN([C@@H](C)CO)C(=O)c2c(c3ccccc3n2C)-c2ccccc2CO[C@H]1CN(C)C(=O)[C@H]1CCCN1C | 0.46
CCC(=O)N1C[C@H]2[C@@H](c3ccccc31)[C@@H](CO)N2C(=O)CC1CC1 | 2.9
O=C(c1cccnc1)N1CC(=O)N2[C@@H](CO)[C@@H](c3ccc(/C=C/c4ccccc4)cc3)[C@@H]2C1 | -8.6*
C/C=C/c1ccccc1[C@H]1[C@@H](CO)N(C(=O)Nc2ccc(OC)cc2)[C@H]1C#N | -1.3
O=C1CN(Cc2ccccc2)C[C@@H]2[C@H](c3ccc(-c4ccccc4F)cc3)[C@H](CO)N12 | 0.25
CCCNC(=O)C[C@@H]1CC[C@@H]2[C@H](COC[C@H](O)CN2Cc2ccncc2)O1 | 0.27
COCC(=O)N1CCCCN2[C@@H](CO)[C@@H](c3ccc(C#Cc4ccc(OC)cc4)cc3)[C@@H]2C1 | 0.57
COc1ccccc1C#Cc1ccc([C@H]2[C@H](C#N)N(C(=O)C3CC3)[C@H]2CO)cc1 | -7.6*
CCCNC(=O)N1CC(=O)N2[C@H](CO)[C@@H](c3ccc(-c4cccc(C)c4)cc3)[C@@H]2C1 | -22*
COc1cccc(-c2ccc([C@H]3[C@@H](CO)N4C(=O)CN(C(=O)c5ccncc5)C[C@@H]34)cc2)c1 | -8.6*
COCC(=O)N1CCCCN2[C@@H](CO)[C@@H](c3ccc(-c4cccc(C)c4)cc3)[C@@H]2C1 | -6.7*
C/C=C/c1ccc([C@H]2[C@@H](CO)N(C(=O)Cc3ccccn3)[C@H]2C#N)cc1 | 0.46
C[C@@H]1CN([C@@H](C)CO)C(=O)c2c(c3ccccc3n2C)-c2ccccc2CO[C@H]1CN(C)C(=O)Nc1ccccc1C(F)(F)F | -0.51
O=C(C1CCCCC1)N1CC(=O)N2[C@H](CO)[C@@H](c3ccc(Br)cc3)[C@@H]2C1 | -0.48
C[C@H]1CC=CC[C@@H](c2ccc3c(c2)OCO3)NC(=O)[C@H](C)N(C)C(=O)c2ccccc2O1 (mixture of isomers) | -0.39
CNC(=O)C[C@@H]1CC[C@@H]2[C@H](COC[C@H](O)CN2Cc2ccccc2F)O1 | 0.32
Cc1ccccc1-c1ccc([C@@H]2[C@H](CO)N3C(=O)CN(C(=O)c4ccncc4)C[C@@H]23)cc1 | -5.3*
COCC(=O)N(C[C@H]1N[C@H](CO)[C@@H]1c1ccc(-c2cncnc2)cc1)C(C)C | 0.88
CC(=O)NC[C@@H]1[C@@H](c2ccc(C3=CCCC3)cc2)[C@@H](CO)N1C(=O)C1CCC1 | 1.1
COc1cccc(NC(=O)N2CC(=O)N3[C@H](CO)[C@H](c4ccc(C#CCC5CCCC5)cc4)[C@@H]3C2)c1 | 0.7
O=C(c1cccnc1)N1CC(=O)N2[C@H](CO)[C@H](c3ccc(-c4ccc(F)cc4)cc3)[C@H]2C1 | 2
C/C=C/c1ccc([C@H]2[C@H]3CN(S(=O)(=O)c4cccs4)CCCCN3[C@H]2CO)cc1 | 0.0074
SMILES | IDE exosite FP
Cc1ccccc1-c1ccccc1[C@H]1[C@@H](C#N)N(C(=O)c2ccc(F)cc2)[C@H]1CO | 0.092
COc1ccccc1NC(=O)N1CCCCN2[C@H](CO)[C@H](c3ccc(C#Cc4ccccc4)cc3)[C@@H]2C1 | -0.36
O=C(c1ccncc1)N1CCCCN2[C@H](CO)[C@H](c3ccc(C#Cc4ccccn4)cc3)[C@@H]2C1 | -0.33
O=C(c1ccc(F)cc1)N1CC(=O)N2[C@H](CO)[C@H](c3ccc(-c4ccccc4F)cc3)[C@H]2C1 | 3
O=C(CN1CCOCC1)N1CCCCN2[C@H](C1)[C@H](c1ccc(C#Cc3ccccc3)cc1)[C@@H]2CO | -13*
O=C(NC1CCCC1)N1CCCCN2[C@@H](CO)[C@H](c3ccc(-c4cncnc4)cc3)[C@@H]2C1 | 1.9
COc1ccc(C#Cc2ccc([C@@H]3[C@H](CO)N4CCCCN(C(=O)Nc5ccccc5)C[C@@H]34)cc2)cc1 | 4
O=C(NCc1cc(F)cc(F)c1)[C@@H]1[C@@H](CO)[C@@H]2Cn3c(cccc3=O)[C@H]1N2C(=O)c1cnccn1 | -0.64
O=C(Cc1cccnc1)N1CC(=O)N2[C@H](CO)[C@@H](c3ccc(/C=C/c4ccccc4)cc3)[C@@H]2C1 | -0.7
Cc1cccc(-c2ccc([C@@H]3[C@@H](CO)N4C(=O)CN(C(=O)c5cccnc5)C[C@H]34)cc2)c1 | -4.2*
CN(C)C(=O)c1cccc(-c2ccccc2[C@@H]2[C@@H](CO)N(C(=O)C3CCC3)[C@H]2C#N)c1 | 2.1
COc1ccccc1-c1ccc([C@H]2[C@H](CO)N3CCCCN(Cc4ccncc4)C[C@@H]23)cc1 | -8*
O=C(c1ccc2c(c1)OCO2)N1C[C@@H]2[C@H](c3ccccc31)[C@H](CO)N2C(=O)CC1CC1 | -0.29
O=C(Cc1cccnc1)N1CC(=O)N2[C@H](C1)[C@H](c1ccc(C3=CCCC3)cc1)[C@@H]2CO | 2.6
O=C(Nc1ccc2c(c1)[C@@H]1C[C@H](CC(=O)N3CCc4ccccc4C3)O[C@@H](CO)[C@@H]1O2)c1ccc2c(c1)OCO2 | 1.2
O=C(Nc1ccccc1F)N1CCCCN2[C@@H](CO)[C@@H](c3ccc(C#Cc4cccnc4)cc3)[C@@H]2C1 | -0.043
N#C[C@H]1[C@@H](c2ccc(/C=C/c3ccccc3)cc2)[C@@H](CO)N1C(=O)C1CC1 | -0.15
O=C(c1cnccn1)N1CC(=O)N2[C@H](CO)[C@@H](c3ccc(C#CCC4CCCC4)cc3)[C@@H]2C1 | 2.1
N#C[C@@H]1[C@@H](c2ccc(C#Cc3ccccc3F)cc2)[C@@H](CO)N1C(=O)C1CC1 | -1.6
CCCC#Cc1ccc([C@@H]2[C@@H](CO)N3CCCCN(Cc4cccnc4)C[C@H]23)cc1 | -0.44
O=C(c1cccc(F)c1)N1CC(=O)N2[C@H](CO)[C@H](c3ccc(C#Cc4ccc(F)cc4)cc3)[C@H]2C1 | 3.9
CCCC#Cc1ccc([C@H]2[C@@H](CO)N3C(=O)CN(C(=O)c4cccc(F)c4)C[C@@H]23)cc1 | 2.4
CCC(=O)N1CCCCN2[C@H](CO)[C@H](c3ccc(C#Cc4ccccc4F)cc3)[C@H]2C1 | -1.1
CN1CCCCN2[C@H](C1)[C@@H](c1ccc(C#Cc3ccccc3F)cc1)[C@@H]2CO | -3.4*
CCCC#Cc1ccc([C@@H]2[C@H](CO)N3C(=O)CN(S(=O)(=O)Cc4ccccc4)C[C@@H]23)cc1 | 2.6
CS(=O)(=O)N1[C@H](CO)[C@H](c2ccc(-c3ccccc3F)cc2)[C@@H]1C#N | -1.3
N#C[C@H]1[C@@H](c2ccccc2-c2ccccc2)[C@H](CO)N1C(=O)Cc1cccnc1 | 2.8
CCC(=O)N1CC[C@@H]2[C@H](CO)Nc3ccc(C#Cc4ccccc4F)cc3[C@@H]21 | 1.4
O=C(Nc1cccc(F)c1)N1CC(=O)N2[C@H](CO)[C@H](c3ccc(C#CCC4CCCC4)cc3)[C@H]2C1 | 3.1

Screening data: PubChem BioAssay, Broad Institute
